Shn3 3UTR inh – inhibitors of Schnurri-3 3'UTR reporter in osteoblasts | Clone20 osteoblast Shn3 3'UTR firefly luciferase, 24 h | inhibition, % at 12.5 µM | 360,000 tested, 0.52% active | AID 588674;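 active = mean inhibition of at least 75% with every replicate also reaching 75%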
LMP1 NFkB inh – inhibitors of Epstein-Barr LMP1-induced NF-kappaB reporter; AID 504558; 350,000 tested, 0.69% active; inhibition, % at 12.5 µM; LMP1-induced NF-kappaB luciferase reporter cells, luminescence; in the data active = inhibition above about 41%
Peg3 prom inh – reduces Peg3 promoter-driven luciferase expression in HeLa; HeLa PEG-Prom luciferase reporter, luminescence, overnight; inhibition, % at 20 µM; 360,000 tested, 1.7% active;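 active = inhibition of at least 50% at 20 µM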
TRPM1 prom inh – MITF TRPM1 promoter inhibition in SK-MEL-5 cells; 330,000 tested, 0.83% active; SK-MEL-5 TRPM1 promoter luciferase, 24 h; inhibition, % at 12.5 µM;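 active = mean inhibition across replicates of 60% or more, whatever share of single replicates reaches that level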
CF NFkB block – cystic fibrosis NF-kB activation inhibition | KKLEB NF-kB-GFP reporter, PAF-induced, GFP fluorescence overnight | inhibition, % at 5 µM | 360,000 tested, 0.86% active | AID 588850;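 active = at least 50% inhibition at 5 µM, scaled per plate between neutral and stimulator controls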;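 note: PAF is a Pseudomonas aeruginosa culture filtrate used as stimulus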
KKLEB cytotox – counter-screen for CF NF-kB inhibitors: cytotoxicity | activity change (cytotoxicity), % at 5 µM | AID 602141 | 360,000 tested, 0.36% active | KKLEB CF airway cells viability, ATPlite luminescence, overnight; hits give low values; cells stimulated with P. aeruginosa culture filtrate;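 active = corrected activity change at or below -50% at 5 µM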
CF NFkB inh conf – confirmation of cystic fibrosis induced NF-kB inhibitors; shares compounds with CF NFkB block; KKLEB CF airway cells, PAF-induced NF-kB-GFP fluorescence, overnight; inhibition, % at 5 µM; 1,300 tested, 64% active; in the data active = inhibition above about 40%;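 note: stimulus PAF is a Pseudomonas aeruginosa filtrate and not platelet activating factor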
Numbers stand for hits; i = inactive; nt = no result given. The list is not random: actives were taken first. Their share in the collection is about 2.9%.

SMILES | Shn3 3UTR inh | LMP1 NFkB inh | Peg3 prom inh | TRPM1 prom inh | CF NFkB block | KKLEB cytotox | CF NFkB inh conf
O=C(Nc1ccc(OCC(=O)N2CCOCC2)cc1)c1cncc(Br)c1 | i | i | i | i | 57.2 | i | 48.1
COc1ccc(CCNC(=O)Nc2nc(C(N)C3CCCCC3)cs2)cc1OC (centres undefined) | i | nt | i | nt | i | i | nt
Cc1nc2ccccc2c2oc(C(=O)NCCCN3CCCC(C)C3)cc12 (centres undefined) | i | i | i | i | i | i | nt
CN1C(=O)/C(=C/c2cccc([N+](=O)[O-])c2)C(=O)N1c1ccccc1 | i | i | i | i | i | i | nt
CCCCCCNC(=O)O[C@H]1Cn2c(=O)ccc(=O)n2[C@@H]2CN(S(=O)(=O)c3ccc(C)cc3)C[C@]12O | 91 | i | 103 | nt | 62 | i | i
O=C(Nc1cc(C(F)(F)F)ccc1N1CCCCC1)C1=COCCO1 | i | i | i | nt | i | i | nt
O=C(NCCc1c[nH]c2ccccc12)c1ccc([N+](=O)[O-])o1 | i | i | i | nt | 70.1 | i | 42.7
CC(C)N=C(NS(=O)(=O)c1ccccc1)C(Cl)(Cl)Cl | i | i | i | 79 | 60 | i | 45
COc1ccc(CN2C[C@H]3CCCN3c3cc(Br)ccc3S2(=O)=O)cc1 | i | i | i | i | 53 | i | 56
Cc1ccc(-c2csc3ncnc(NCCN4CCOCC4)c23)cc1 | i | i | i | i | 58 | i | 47
CNc1cncc(-c2ccc(OC)c(OC)c2)n1 | i | nt | i | nt | 56 | i | i
Cc1cccnc1NC(=O)c1ccc([N+](=O)[O-])o1 | i | i | i | i | i | i | nt
O=C1NC(=S)N/C1=C/c1cccnc1 | i | i | i | i | 52 | i | 46
COC(=O)c1ccc2nc(-c3ccccc3)c(Cc3ccccc3OC)n2c1 | i | nt | i | nt | i | i | nt
COC(=O)[C@H](C)NC(=O)Nc1ccc(S(N)(=O)=O)cc1 | i | i | i | i | i | i | nt
COc1ccccc1NS(=O)(=O)c1ccc(-c2cnc(C3CC3)o2)cc1 | i | i | i | i | 54 | i | 71
Cc1ccc(C(O)(C(=O)NN(C(=O)c2ccccc2)c2ccccc2)c2ccc(C)cc2)cc1 | i | i | i | i | i | i | nt
CN(C)CCNc1ncnc2c1ncn2[C@H]1CN(Cc2ccco2)C[C@@H](CO)O1 | i | nt | i | nt | i | i | nt
CCN(CC)c1ccc(N2C(=O)/C(=C\c3cccnc3)SC2=S)cc1 | i | i | i | i | i | i | nt
S=c1[nH]nc(-c2ccncc2)n1/N=C/C(Cl)=C\c1ccccc1 | i | i | i | i | 73 | i | 78
CCN1CCN(Cc2ccc(NC(=O)c3ccc(C)c(NC(=O)C[C@@H]4NC(=O)[C@H](Cc5ccccc5)NC4=O)c3)cc2C(F)(F)F)CC1 | i | i | i | i | i | i | nt
CC(=O)c1c(O)cc2c3c1OC(C)(C)C1CCC(C)(CC31)O2 (centres undefined) | i | i | i | nt | 74.1 | i | 65.5
COC(=O)c1cc(=O)n(-c2ccccc2)c(=Nc2ccccc2)s1 | i | i | i | i | i | i | nt
Cc1ccccc1C(=O)N1CCN(c2ccc(NC(=O)c3cccc(OC(C)C)c3)cc2)CC1 | i | i | i | i | 53 | i | 53
CC(C)C1Cc2[nH]c(=S)[nH]c(=O)c2C(c2ccc(F)cc2)O1 (centres undefined) | i | nt | i | nt | i | i | nt
SMILES | Shn3 3UTR inh | LMP1 NFkB inh | Peg3 prom inh | TRPM1 prom inh | CF NFkB block | KKLEB cytotox | CF NFkB inh conf
CC(C)C[C@H]1CNC(=S)N1C[C@H]1CCCN1C[C@H](Cc1ccccc1)N1C[C@H](Cc2ccc(O)cc2)N(CC2CCCCCC2)C1=S | i | nt | 99 | nt | 61 | i | 44
Cc1ccc(NS(=O)(=O)c2ccc(-c3cnc(C4CC4)o3)cc2)c(C)c1 | i | i | i | i | 65 | i | 65
Oc1ccc(C[C@H]2CN([C@@H](Cc3ccc(O)cc3)CN3CCC[C@@H]3CN3C(=S)NC[C@@H]3Cc3ccccc3)C(=S)N2CC2CCCCCC2)cc1 | i | nt | 101 | nt | 58 | i | i
NC(c1csc(NC(=O)Nc2ccccc2)n1)C1CCCCC1 (centres undefined) | i | nt | i | nt | i | i | nt
CC(C)(O)C#Cc1ccc([C@@H]2C[C@H]3CN(c4ccccc4)C(=O)[C@]34CCCN24)s1 | 95 | 54 | 103 | i | 60 | i | 44
CCn1c(SCC(=O)N(C)c2c(N)n(Cc3ccccc3)c(=O)[nH]c2=O)nnc1-c1cccs1 | i | i | i | nt | i | i | nt
Fc1ccc(C2=Nc3cccc4cccc(c34)N2)cc1 | i | i | i | i | i | i | nt
C#Cc1cccc(Nc2nc(NCCOC)nc3ccsc23)c1 | i | nt | i | nt | i | i | nt
CC1(C(=O)O)CCCN1C(=O)c1cccc(C(F)(F)F)c1 (centres undefined) | i | nt | i | nt | i | i | nt
O=C1c2[nH]nc(-c3ccccc3O)c2C(c2ccc(F)cc2)N1Cc1ccco1 (centres undefined) | i | i | i | i | i | i | nt

Compound activity (PubChem)
